Bioassay records as filed in PubChem BioAssay.
Most compounds without a hit are left out; they make up all but 8.8% or so of the library.
KB-V1 cytotox: kills drug-selected multidrug resistant KB-V1 cells | Potency, µM (top dose mostly 46.1 µM), hits mostly cytotoxic | actives 3.4% (n = 400,000) | KB-V1 MDR cells viability, CellTiter-Glo, 72 h; note: nearly all actives have a fitted effect of over 60% in size
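Cells of the MDR subline KB-V1 are plated, dosed with compound at multiple concentrations, and incubated 72 h at 37 degrees C; CellTiter-Glo is then added and luminescence read after 10 min.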
HT1080NT lethal: kills 2HG-producing HT-1080-NT fibrosarcoma cells; HT-1080-NT fibrosarcoma viability, CellTiter-Glo ATP luminescence, 48 h; Potency, µM (series often up to 46.1 µM), hits mostly cytotoxic; actives 1.6% (n = 360,000); AID 686970;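 note: NT is the 2HG producing partner of a matched IDH1 knockdown line; nearly all actives have a fitted effect of over 55% in size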
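Luminescent CellTiter-Glo readout after 48 hours of compound exposure at 37 degrees C defined viability of HT-1080-NT cells. Activity was normalized to DMSO wells and cell-free media wells; concentration-response curves were fitted and assigned curve classes.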
HT1080 IDH1KD tx: toxicity to HT-1080 IDH1 knockdown cells (counter line). HT-1080 IDH1 knockdown viability, ATP luminescence, 48 h. Potency, µM (doses to about 46.1 µM), hits mostly cytotoxic. actives 2% (n = 360,000). AID 686971
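Assay cells: HT-1080 with IDH1 knockdown, 750 per well, RPMI/5% FBS. Exposure: 48 h at 37 °C following 2 h pre-incubation. Read: CellTiter-Glo luminescence; fitted concentration-response, curve class assigned.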
KB-3-1 tox: kills parental KB-3-1 adenocarcinoma cells | KB-3-1 viability, CellTiter-Glo ATP luminescence, 72 h | Potency, µM (doses to about 46.1 µM), usual class: cytotoxic | actives 1.4% (n = 400,000) | AID 1347075; note: nearly all actives have a fitted effect of over 60% in size
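Here the drug-naive KB-3-1 line serves as comparator for MDR sub-line selectivity; cells received compound titrations, 72 h at 37 °C, then CellTiter-Glo readout.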
IL1B secr inh: inhibitors of inflammasome signaling (IL-1 beta secretion); THP-1 LPS/ATP IL-1B secretion, AlphaLISA, 16 h; hits give low values; activity change, % at 57.5 µM; actives 4.7% (n = 360,000); in the data active = activity change below about -50%; inconclusive = mostly about -30% to -49%
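Secreted IL-1B measured by AlphaLISA bead assay after 16 h compound exposure of THP-1 cells; compounds (final up to 57.5 uM) added 1 h before LPS (250 ng/mL) and ATP (1.25 mM) stimulation; lower signal means less secretion.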
Hits are given with their value. Unless noted, calls come from the whole dose curve; as a rule, active = well fitted curve in the direction sought with a large enough effect; inconclusive = small, poorly fitted or top-dose-only effect, or another doubt; inactive = no such curve, though single readings can be large; an effect the other way counts as inactive or inconclusive.

What do the screens show for `O=C(C[n+]1cc(-c2ccc(F)cc2)n2c1CCC2)Nc1nc(-c2ccccc2)cs1`?
KB-V1 cytotox: inactive; HT1080NT lethal: inactive; HT1080 IDH1KD tx: inactive; KB-3-1 tox: inconclusive; IL1B secr inh: inactive

How did CCOC(=O)CNc1nc(C#N)nc(N2CCOCC2)n1 do in these assays?
KB-V1 cytotox: inactive; HT1080NT lethal: inactive; HT1080 IDH1KD tx: inactive; KB-3-1 tox: inconclusive; IL1B secr inh: -89.7

Results for O=C(Nc1ccccc1)c1cc(N2CCOCC2)nc2ccccc12 ?
KB-V1 cytotox: inactive; HT1080NT lethal: inactive; HT1080 IDH1KD tx: inactive; KB-3-1 tox: inactive; IL1B secr inh: inactive

Results for O=C(CCc1c[nH]c2ccccc12)N[C@@H](Cc1c[nH]c2ccc(O)cc12)C(=O)O ?
KB-V1 cytotox: inactive; HT1080NT lethal: inactive; HT1080 IDH1KD tx: inactive; KB-3-1 tox: inactive; IL1B secr inh: inactive

How did CC1Cc2ccccc2N1C(=O)CN1CCN(Cc2ccccc2)CC1 (stereo unspecified) do in these assays?
KB-V1 cytotox: inactive; HT1080NT lethal: inactive; HT1080 IDH1KD tx: inactive; KB-3-1 tox: inactive; IL1B secr inh: inactive

How did Cc1ccc(CNS(=O)(=O)c2cc3c(cc2Cl)NC(=O)CO3)o1 do in these assays?
KB-V1 cytotox: inactive; KB-3-1 tox: inactive

How did O=C1ON=C(c2ccccc2)/C1=C/c1ccc(O)cc1 do in these assays?
KB-V1 cytotox: inactive; HT1080NT lethal: inactive; HT1080 IDH1KD tx: inactive; KB-3-1 tox: inactive; IL1B secr inh: -98.5

Results for Cc1ccc(CNCc2cc3c(C(C)(C)C)nn(-c4ccccc4)c3[nH]c2=O)cc1 ?
KB-V1 cytotox: 23.1µM; HT1080NT lethal: inconclusive; HT1080 IDH1KD tx: inconclusive; KB-3-1 tox: inactive; IL1B secr inh: -84.8

How did Fc1c(F)c(F)c(SCn2cc(Br)cn2)c(F)c1F do in these assays?
KB-V1 cytotox: inactive; HT1080NT lethal: inactive; HT1080 IDH1KD tx: inactive; KB-3-1 tox: inactive; IL1B secr inh: inactive

What do the screens show for `CCN(C(=O)N1CCOCC1)c1ccccc1C`?
KB-V1 cytotox: inactive; HT1080NT lethal: inactive; HT1080 IDH1KD tx: inactive; KB-3-1 tox: inactive; IL1B secr inh: inactive

What do the screens show for `COc1ccc(NC(=O)c2ccc(Cl)nc2)cc1S(=O)(=O)N1CCOCC1`?
KB-V1 cytotox: inactive; HT1080NT lethal: inactive; HT1080 IDH1KD tx: inactive; KB-3-1 tox: inconclusive; IL1B secr inh: inactive

What do the screens show for `Cc1cc(C(=O)OCC(=O)Nc2ccccc2C)c(C)o1`?
KB-V1 cytotox: inconclusive; HT1080NT lethal: inactive; HT1080 IDH1KD tx: inactive; KB-3-1 tox: inactive; IL1B secr inh: inactive

Results for CCOC(=O)c1sc(NC(=O)CSc2n[nH]c(-c3ccccc3)n2)c(C#N)c1C ?
KB-V1 cytotox: inconclusive; HT1080NT lethal: inconclusive; HT1080 IDH1KD tx: inconclusive; KB-3-1 tox: inactive; IL1B secr inh: inactive

How did CCOC(=O)/C=C/C(=O)Nc1ccc(S(=O)(=O)N2CCCCCC2)cc1 do in these assays?
KB-V1 cytotox: inactive; HT1080NT lethal: inactive; HT1080 IDH1KD tx: inconclusive; KB-3-1 tox: inactive; IL1B secr inh: -88.4

How did Cc1cccc(Sc2c(C=O)c3ccccc3n2C)c1 do in these assays?
KB-V1 cytotox: inactive; HT1080NT lethal: inconclusive; HT1080 IDH1KD tx: inconclusive; KB-3-1 tox: inactive; IL1B secr inh: inactive

How did CCCCn1c(NCc2cc(Cl)ccc2O)nc2ccccc21 do in these assays?
KB-V1 cytotox: 13µM; KB-3-1 tox: inconclusive

How did Cc1ccc(/C(O)=C/c2nc3ccccc3oc2=O)cc1 do in these assays?
KB-V1 cytotox: inactive; HT1080NT lethal: inactive; HT1080 IDH1KD tx: 23µM; KB-3-1 tox: inactive

Results for CCN(Cc1ccccc1)c1ccc(/C=N/N=C(N)N)cc1 ?
KB-V1 cytotox: inconclusive; HT1080NT lethal: 18µM; HT1080 IDH1KD tx: inconclusive; KB-3-1 tox: inconclusive; IL1B secr inh: -100

How did Cc1ccc(NC(=O)CN(c2ccc(Cl)cc2)S(=O)(=O)c2cc([N+](=O)[O-])ccc2Cl)c(C)c1 do in these assays?
KB-V1 cytotox: inactive; HT1080NT lethal: inconclusive; HT1080 IDH1KD tx: inactive; KB-3-1 tox: inactive; IL1B secr inh: -79

How did Cc1cc(C)n2nc(SCC(=O)N3CCN(c4ccc(F)cc4)CC3)nc2n1 do in these assays?
KB-V1 cytotox: inactive; HT1080NT lethal: inactive; HT1080 IDH1KD tx: inactive; KB-3-1 tox: inactive; IL1B secr inh: inactive

How did CCN1CCN(c2ccc(S(=O)(=O)N3CCCCC3)cc2NC(=O)c2ccc(OC(F)F)cc2)CC1 do in these assays?
KB-V1 cytotox: inactive; HT1080NT lethal: inactive; HT1080 IDH1KD tx: inactive; KB-3-1 tox: inactive; IL1B secr inh: -75.7

What do the screens show for `CCNC(=O)C1CCCN(C(=O)c2cnc3ccccc3n2)CC1` (stereo unspecified)?
KB-V1 cytotox: inactive; HT1080NT lethal: inactive; HT1080 IDH1KD tx: inactive; KB-3-1 tox: inactive; IL1B secr inh: inactive

What do the screens show for `CC(C)c1ccc(CC(=O)N2CCC2(C)C(=O)NCC(C)(C)C)cc1` (stereo unspecified)?
KB-V1 cytotox: inactive; HT1080NT lethal: inactive; HT1080 IDH1KD tx: inactive; KB-3-1 tox: inactive; IL1B secr inh: -74

Results for CCOC(=O)Cc1csc(NC(=O)CSc2cc(Cl)ccc2Cl)n1 ?
KB-V1 cytotox: inactive; HT1080NT lethal: inactive; HT1080 IDH1KD tx: inactive; KB-3-1 tox: inactive; IL1B secr inh: inactive

Results for COc1ccc(C(=O)C[C@@H]2OC[C@H](C)N2S(=O)(=O)c2ccc(C)cc2)cc1OC ?
KB-V1 cytotox: inconclusive; HT1080NT lethal: inactive; HT1080 IDH1KD tx: inactive; KB-3-1 tox: inactive; IL1B secr inh: inactive

What do the screens show for `CN1CCN(c2nc(-c3ccccc3O)nc3ccccc23)CC1`?
KB-V1 cytotox: inactive; HT1080NT lethal: inactive; HT1080 IDH1KD tx: inactive; KB-3-1 tox: inactive; IL1B secr inh: inactive

How did CCCCn1nnnc1C(c1cc2ccccc2o1)N1CCN(c2ccncc2)CC1 (stereo unspecified) do in these assays?
KB-V1 cytotox: inconclusive; HT1080NT lethal: inconclusive; HT1080 IDH1KD tx: inconclusive; KB-3-1 tox: inactive; IL1B secr inh: -60.8

How did CC(C)c1nc(Nc2nc3ccccc3o2)nc2c1CCCC2 do in these assays?
KB-V1 cytotox: inactive; KB-3-1 tox: inactive

How did CCS(=O)(=O)N1CCC(c2nc(-c3ccc(C(F)(F)F)cc3)no2)CC1 do in these assays?
KB-V1 cytotox: inactive; HT1080NT lethal: inactive; HT1080 IDH1KD tx: inactive; KB-3-1 tox: 6.5µM; IL1B secr inh: inactive

How did COc1ccc(S(=O)(=O)N2c3ccccc3OCC2C)cc1 (stereo unspecified) do in these assays?
KB-V1 cytotox: inconclusive; HT1080NT lethal: 0.651µM; HT1080 IDH1KD tx: 0.651µM; KB-3-1 tox: 1.16µM; IL1B secr inh: inactive

Results for COc1ccc(CNC(=O)COc2ccc(F)cc2)cc1 ?
KB-V1 cytotox: inconclusive; HT1080NT lethal: inactive; HT1080 IDH1KD tx: inactive; KB-3-1 tox: inactive; IL1B secr inh: inactive
